Several values for one entry are separate records, joined by “and”; a condition that tells them apart may be missing. Equal values may be shown once. Results filed as inconclusive are left out. Activity calls are given as the source filed them. Calls follow the shape of the dose curve; as a rule, active = well fitted curve in the direction sought with a large enough effect in the repeat runs; inconclusive = weak or mixed curves; inactive = no such curve, though single readings can be large; an effect the other way counts as inactive or inconclusive.
Columns and labels:
[1] = Caspase-3/7 induction in HepG2 cells by small molecules, qHTS assay (AID 1346978); also: nearly all actives have a fitted effect of over 15% in size
How it was run: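 Wild-type HepG2 cells (2,000/well) were settled 5 h at 37 C, 5% CO2, then exposed to compounds in DMSO for 17 h. Caspase-3/7 activity was read by luminescence 30 min after adding Caspase-Glo 3/7 reagent at room temperature.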

[2] = Caspase-3/7 induction in CHO-K1 cells by small molecules, qHTS cell viability counter screen (AID 1346979); also: nearly all actives have a fitted effect of over 35% in size
How it was run: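 Wild-type CHO-K1 cells were seeded at 1,500 per well, rested 5hr at 37 C, then exposed to compounds in DMSO. After 16hr, CellTiter-Fluor reagent was added and fluorescence read 1hr later as the viability measure.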

[3] = Caspase-3/7 induction in CHO-K1 cells by small molecules, qHTS assay (AID 1346980); also: nearly all actives have a fitted effect of over 15% in size
How it was run: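 Wild-type cells were seeded at 1,500 per well and settled 5 hr at 37 C, 5% CO2, then exposed to DMSO-dissolved compounds for 17 hr. Caspase-Glo 3/7 reagent was added, and luminescence was read after 30min at room temperature.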

[4] = Caspase-3/7 induction in HepG2 cells by small molecules, qHTS cell viability counter screen (AID 1346981); also: series mostly up to about 92 µM; nearly all actives have a fitted effect of over 30% in size
How it was run: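 Wild-type HepG2 cells, 2,000/well, settled 5 hr at 37 C, 5% CO2 before compound addition. Viability read by CellTiter-Fluor fluorescence, reagent added after 16 hr compound exposure, then 1 hr at 37C, in the same wells as the caspase read.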

[5] = target: Nuclear receptor subfamily 1 group I member 2 (Homo sapiens) (UniProt O75469); test: Human pregnane X receptor (PXR) small molecule agonists, qHTS assay (AID 1346982); also: nearly all actives have a fitted effect of over 35% in size; also: potency is read from the fitted curve at half-maximal effect
How it was run: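 PXR-Luc HepG2 reporter cells (CYP3A4-driven luciferase) in 5% charcoal-stripped FBS medium, plated 5 h before compound addition, then treated 24 h at 37C. Luciferase read by ONE-Glo luminescence after 30 min at room temperature.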

[6] = target: Cytochrome P450 2C19 (Homo sapiens) (UniProt P33261); test: Cytochrome P450 Family 2 Subfamily C Member 19 (CYP2C19) small molecule antagonists: luciferase reporter qHTS assay (AID 1671197); also: nearly all actives have a fitted effect of over 65% in size; also: potency is read from the fitted curve at half-maximal effect
How it was run: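 Light output is proportional to CYP2C19 activity: proluciferin substrate is converted to luciferin, then detected by a luciferin detection reagent that also stops the 1 h, 37C NADPH-driven reaction. Ketoconazole serves as positive control.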

[7] = target: Cytochrome P450 2D6 (Homo sapiens) (UniProt P10635); test: Cytochrome P450 Family 2 Subfamily D Member 6 (CYP2D6) small molecule antagonists: luciferase reporter qHTS assay (AID 1671196); also: nearly all actives have a fitted effect of over 50% in size; also: potency is read from the fitted curve at half-maximal effect
How it was run: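 Cell-free P450-Glo system: CYP2D6 with proluciferin substrate was pre-incubated with compound for 10 min, then reacted with NADPH regeneration for 1 h at room temperature. Luciferin product was detected after 20 min, and data were reported as relative luminescence units.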

[8] = target: Nuclear receptor subfamily 1 group I member 2 (Rattus norvegicus) (UniProt Q9R1A7); test: Rat pregnane X receptor (rPXR) activation by small molecules, qHTS assay (AID 1346983); settings: rPXR luciferase reporter cells, One-Glo luminescence, 24 h; max activation: hits give high values; also: nearly all actives have a fitted effect of over 20% in size; also: potency is read from the fitted curve at half-maximal effect
How it was run: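 Cell-based rPXR luciferase reporter assay, 2,000 cells per well, rested 5hr at 37 C before compound addition in DMSO, then 24 hr at 37 C. One-Glo reagent was added and luminescence read after 30 min at room temperature.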

[9] = target: Nuclear receptor subfamily 1 group I member 2 (Homo sapiens) (UniProt O75469); test: CYP3A4 induction through human pregnane X receptor (PXR) by small molecules, qHTS assay (AID 1346984); also: nearly all actives have a fitted effect of over 40% in size
How it was run: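 DPX-2 HepG2 cells carrying a PXR response element and CYP3A4-promoter luciferase construct, treated with compounds 24 hr at 37C. Then P450-Glo CYP3A4 Luciferin-IPA substrate (3uM final) for 3 hr at 37C, One-Glo added, luminescence read.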

[10] = target: Nuclear receptor subfamily 1 group I member 2 (Homo sapiens) (UniProt O75469); test: Human pregnane X receptor (PXR) activation by small molecules, qHTS assay (AID 1346985); also: nearly all actives have a fitted effect of over 40% in size; also: potency is read from the fitted curve at half-maximal effect
How it was run: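 DPX-2 cells (HepG2 co-transfected with a PXR response element and a CYP3A4-promoter luciferase construct) were seeded at 2,000 per well, rested 5 hr at 37C, then exposed to DMSO-dissolved compounds for 24 hr. Activation was read as luciferase luminescence.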
% is scaled to controls: 0 for no effect and ±100 for the full control effect.

Cytochrome P450 2D6 (Homo sapiens), sequence (P10635 whole entry, looked up): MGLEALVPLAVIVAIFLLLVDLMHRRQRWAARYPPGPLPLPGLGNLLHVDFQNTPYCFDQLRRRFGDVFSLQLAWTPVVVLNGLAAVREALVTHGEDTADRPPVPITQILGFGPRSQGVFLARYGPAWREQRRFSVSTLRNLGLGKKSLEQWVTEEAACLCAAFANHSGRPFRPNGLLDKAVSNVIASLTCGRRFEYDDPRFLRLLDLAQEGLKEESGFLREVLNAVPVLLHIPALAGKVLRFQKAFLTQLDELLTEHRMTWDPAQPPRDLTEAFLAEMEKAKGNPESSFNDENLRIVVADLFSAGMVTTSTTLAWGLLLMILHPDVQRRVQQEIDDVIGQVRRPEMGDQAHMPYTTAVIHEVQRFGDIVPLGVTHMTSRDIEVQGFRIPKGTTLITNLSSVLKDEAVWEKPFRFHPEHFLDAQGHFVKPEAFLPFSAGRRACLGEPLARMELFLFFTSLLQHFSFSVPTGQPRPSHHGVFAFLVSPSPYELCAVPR
Cytochrome P450 2C19 (Homo sapiens), sequence (P33261 whole entry, looked up): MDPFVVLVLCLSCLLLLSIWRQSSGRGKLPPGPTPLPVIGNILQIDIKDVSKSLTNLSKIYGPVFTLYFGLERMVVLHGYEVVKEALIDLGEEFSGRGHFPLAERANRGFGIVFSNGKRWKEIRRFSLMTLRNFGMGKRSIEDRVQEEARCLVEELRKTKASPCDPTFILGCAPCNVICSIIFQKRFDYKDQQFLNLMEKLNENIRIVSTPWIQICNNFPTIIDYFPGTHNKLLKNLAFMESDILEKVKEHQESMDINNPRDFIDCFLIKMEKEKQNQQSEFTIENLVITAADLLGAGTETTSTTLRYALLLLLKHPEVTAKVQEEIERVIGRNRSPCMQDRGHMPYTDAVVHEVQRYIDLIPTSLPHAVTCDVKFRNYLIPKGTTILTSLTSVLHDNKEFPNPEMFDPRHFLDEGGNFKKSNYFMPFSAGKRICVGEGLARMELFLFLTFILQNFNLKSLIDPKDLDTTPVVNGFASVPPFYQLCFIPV
Nuclear receptor subfamily 1 group I member 2 (Homo sapiens), sequence (O75469 whole entry, looked up): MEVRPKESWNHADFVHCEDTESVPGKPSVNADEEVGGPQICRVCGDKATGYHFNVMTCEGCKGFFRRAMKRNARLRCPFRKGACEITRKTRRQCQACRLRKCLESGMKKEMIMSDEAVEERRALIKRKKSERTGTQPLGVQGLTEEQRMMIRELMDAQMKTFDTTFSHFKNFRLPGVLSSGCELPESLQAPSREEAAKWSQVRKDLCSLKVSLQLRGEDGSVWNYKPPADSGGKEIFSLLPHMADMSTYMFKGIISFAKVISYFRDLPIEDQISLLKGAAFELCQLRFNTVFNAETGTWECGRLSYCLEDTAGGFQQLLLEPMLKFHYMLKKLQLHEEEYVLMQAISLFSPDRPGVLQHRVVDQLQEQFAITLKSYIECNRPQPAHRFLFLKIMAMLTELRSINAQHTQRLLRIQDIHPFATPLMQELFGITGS
Nuclear receptor subfamily 1 group I member 2 (Rattus norvegicus), sequence (Q9R1A7 whole entry, looked up): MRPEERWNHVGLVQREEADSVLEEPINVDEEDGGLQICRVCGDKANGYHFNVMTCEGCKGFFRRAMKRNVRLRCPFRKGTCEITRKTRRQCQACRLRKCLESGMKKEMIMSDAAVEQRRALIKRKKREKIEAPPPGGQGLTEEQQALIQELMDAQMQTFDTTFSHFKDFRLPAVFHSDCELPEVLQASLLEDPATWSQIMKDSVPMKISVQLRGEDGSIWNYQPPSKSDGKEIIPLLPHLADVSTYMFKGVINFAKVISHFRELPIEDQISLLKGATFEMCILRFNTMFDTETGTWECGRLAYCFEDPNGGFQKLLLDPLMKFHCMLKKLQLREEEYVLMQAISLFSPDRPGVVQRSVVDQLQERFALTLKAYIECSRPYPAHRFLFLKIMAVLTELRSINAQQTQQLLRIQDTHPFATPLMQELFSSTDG

Cc1ccc(C(=O)c2ccccc2)cc1
inactive: outcome [1] | Potency [2] | outcome [3] | Potency [4] | Potency [5]
active: Potency [6] 10 µM

O=C(CO)[C@@H](O)[C@H](O)[C@H](O)CO
inactive: outcome [1] | Potency [2] | outcome [3] | Potency [4] | Potency [5] | Potency [7] | Potency [6]

CN(C)[C@@H]1C(=O)C(C(=O)NCN2CCCC2)=C(O)[C@@]2(O)C(=O)C3=C(O)c4c(O)cccc4[C@@](C)(O)C3C[C@@H]12 (stereo partly specified)
inactive: outcome [1] | Potency [2] | outcome [3] | Potency [4] | max activation [8] 1.07% and -3.86% | Potency [9] | Potency [10]

Cc1ccc(C(=O)c2ccc(CC(=O)O)n2C)cc1
inactive: outcome [1] | Potency [2] | outcome [3] | Potency [4] | max activation [8] -1.99% | Potency [9] | Potency [10] | Potency [7] | Potency [6]

CCCC(C)C(=O)OCC (stereo unspecified)
inactive: outcome [1] | Potency [2] | outcome [3] | Potency [4] | Potency [5] | Potency [7] | Potency [6]

CC(C)(C)C(=O)Oc1ccc(S(=O)(=O)Nc2ccccc2C(=O)NCC(=O)O)cc1
inactive: outcome [1] | Potency [2] | outcome [3] | Potency [4] | max activation [8] -2.02% | Potency [9] | Potency [10] | Potency [7] | Potency [6]

CCCCCCCC1CCCC1=O (stereo unspecified)
inactive: outcome [1] | Potency [2] | outcome [3] | Potency [4] | Potency [5]
active: Potency [6] 39.9 µM

CCOc1c(N2CCOCC2)cnn(C)c1=O
inactive: outcome [1] | Potency [2] | outcome [3] | Potency [4] | Potency [5] | Potency [7] | Potency [6]

NC(N)=NCCN1CCCCCCC1
inactive: caspase activation [1] -1.67% [at 0.349 µM] | activity change, negative = cytotoxicity [2] -1.24% [at 0.349 µM] | caspase-3/7 activation [3] -0.223% [at 0.349 µM] | activity change, negative = cytotoxicity [4] -1.53% [at 0.349 µM] | max activation [8] -2.81%

C=CCCCCCCCCC(=O)OCC
inactive: outcome [1] | Potency [2] | outcome [3] | Potency [4] | Potency [5] | Potency [6]

O=C(O)CNC(=O)c1ccccc1
inactive: outcome [1] | Potency [2] | outcome [3] | Potency [4] | max activation [8] -5.13% | Potency [9] | Potency [10] | Potency [7] | Potency [6]

CC(C)(C)C(=O)c1ccccc1
inactive: outcome [1] | Potency [2] | outcome [3] | Potency [4] | Potency [5] | Potency [7] | Potency [6]

CCOC(=O)c1ccccc1
inactive: outcome [1] | Potency [2] | outcome [3] | Potency [4] | Potency [5] | Potency [7] | Potency [6]

CC1(C)[C@@H]2CC[C@@]1(C)[C@H](O)C2
inactive: outcome [1] | Potency [2] | outcome [3] | Potency [4] | Potency [5] | Potency [7] | Potency [6]

CCCCOCCOC(=O)COc1cc(Cl)c(Cl)cc1Cl
inactive: outcome [1] | Potency [2] | outcome [3] | Potency [4] | Potency [5]
active: Potency [6] 35.6 µM

c1ccc(CCc2ccccc2)cc1
inactive: outcome [1] | Potency [2] | outcome [3] | Potency [4] | Potency [5] | Potency [7] | Potency [6]

Cc1ccc(-c2ncc(Cl)cc2-c2ccc(S(C)(=O)=O)cc2)cn1
inactive: outcome [1] | Potency [2] | outcome [3] | Potency [4] | max activation [8] 7.56% | Potency [10] | Potency [6]

CC1=CC(=O)[C@H]2C[C@@H]1C2(C)C
inactive: outcome [1] | Potency [2] | outcome [3] | Potency [4] | Potency [5] | Potency [7] | Potency [6]

CN(C)CCN(C)CCN(C)C
active: Potency [5] 29.6 µM
inactive: outcome [1] | Potency [2] | outcome [3] | Potency [4] | Potency [7] | Potency [6]

Cc1nc(C2CCCCC2)c(-c2ccc(S(N)(=O)=O)c(F)c2)o1
active: Potency [5] 21.1 µM | Potency [7] 13.8 µM | Potency [6] 38.9 µM
inactive: outcome [1] | Potency [2] | outcome [3] | Potency [4]

CO[C@@]1(NC(=O)CSC[C@@H](N)C(=O)O)C(=O)N2C(C(=O)O)=C(CSc3nnnn3C)CS[C@@H]21
inactive: outcome [1] | Potency [2] | outcome [3] | Potency [4] | Potency [5] | Potency [6]

C=CN1CCCCCC1=O
inactive: outcome [1] | Potency [2] | outcome [3] | Potency [4] | Potency [5] | Potency [7] | Potency [6]

NC(=O)NC1N=C([O][Al])NC1=O (stereo unspecified)
inactive: outcome [1] | Potency [2] | outcome [3] | Potency [4] | Potency [5] | Potency [6]

c1ccc2sc(SN3CCOCC3)nc2c1
inactive: outcome [1] | Potency [2] | outcome [3] | Potency [4] | Potency [9]
active: Potency [8] 28.2 µM | Potency [10] 10 µM | Potency [6] 17.4 µM

C1CCC2(CCCCO2)OC1
inactive: outcome [1] | Potency [2] | outcome [3] | Potency [4] | Potency [5] | Potency [7] | Potency [6]

N[C@@H](CCC(=O)O)C(=O)O
inactive: outcome [1] | Potency [2] | outcome [3] | Potency [4] | Potency [5]
active: Potency [6] 71 µM

C=CCCC(=O)O
inactive: outcome [1] | Potency [2] | outcome [3] | Potency [4] | Potency [5] | Potency [7] | Potency [6]

CN(C)C(=O)Oc1cccc([N+](C)(C)C)c1
inactive: outcome [1] | Potency [2] | outcome [3] | Potency [4] | max activation [8] -2.37% | Potency [9] | Potency [10] | Potency [7] | Potency [6]
